Shown are actives, neighbours in structure and some others; about 2.9% of the full set was active somewhere.
Integrin act MD: activators of alpha7 integrin expression for muscular dystrophy. alpha7betagal myoblasts, beta-gal FDG fluorescence, 48 h. Potency, µM (doses to about 38.3 µM), inactives show at the top dose activation, usual class: activators. 0.064% of 350,000 active. AID 624291; active = well fitted activation curve with a large enough effect; inconclusive = small, poorly fitted or top-dose-only effect; inactive = no such curve, though single readings can be large or run the other way;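 note: potency is the fitted concentration of half-maximal effect; 100% = response of the positive control SU9516; nearly all actives have a fitted effect of over 60% in size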
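alpha7betagal+/- myoblasts (passage 13, 250/well) treated 48 h at 37C with compounds at 1:260 dilution of DMSO stock. Lysed, then beta-galactosidase activity read as FDG fluorescence (ex 480/em 540) after 30 min, with pre-read for autofluorescence.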
DRD3 antagonist: blocks the human D3 dopamine receptor. 2.5% of 360,000 active. max response, negative = inhibition, %. D3R cells, DiscoveRx beta-arrestin luminescence, antagonist mode; stronger effect = lower value. P35462; in the data active = max response below about -50%; inconclusive = no clear call, values can overlap the other calls; note: % is set by controls: 0 for no effect and ±100 for the full control effect
Target sequence (P35462 whole entry, looked up): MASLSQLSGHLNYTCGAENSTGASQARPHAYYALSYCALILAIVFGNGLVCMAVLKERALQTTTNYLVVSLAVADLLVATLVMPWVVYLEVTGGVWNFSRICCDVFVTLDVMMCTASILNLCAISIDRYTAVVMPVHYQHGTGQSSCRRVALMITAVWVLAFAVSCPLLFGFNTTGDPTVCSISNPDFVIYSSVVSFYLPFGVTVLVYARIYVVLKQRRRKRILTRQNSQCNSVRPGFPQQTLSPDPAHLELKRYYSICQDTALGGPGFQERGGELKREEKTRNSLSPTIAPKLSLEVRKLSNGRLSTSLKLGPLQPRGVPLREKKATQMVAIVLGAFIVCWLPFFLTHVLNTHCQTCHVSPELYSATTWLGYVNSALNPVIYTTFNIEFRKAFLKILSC
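Cells expressing the human receptor were seeded at 1500 cells/well, incubated overnight at 37 degrees C in 5% CO2, then exposed to library compounds with dopamine controls for 90 minutes at 37 degrees C before luminescent detection.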
DRD3 agonist: activates the human D3 dopamine receptor; P35462; D3R DiscoveRx beta-arrestin cells, luminescence, 90 min; max activation, %; 0.58% of 410,000 active; AID 652048; in the data active = max activation above about 30%; note: 0% is about no effect
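Agonist-mode cell screen: cells plated at 1500/well and incubated overnight at 37 °C, then exposed to library compounds for 90 min at 37 °C. Detection reagent was added for 30–60 min at room temperature, and luminescence was read.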
Numbers without * were called inactive; ? = inconclusive; nt = not tested or not shown; [ ] = dose if it differs, or a comment.

SMILES	Integrin act MD	DRD3 antagonist	DRD3 agonist
COc1ccc(NC(=S)N(CCC(C)C)C2CCN(C(C)C)CC2)cc1	-62%	-54*	-16
Cc1ccsc1CN(C(=O)c1oc2ccccc2c1C)C1CCS(=O)(=O)C1 (stereo unspecified)	nt	nt	-6
COc1ccc(NC(=O)CN2CCCCC2)cc1S(=O)(=O)N1CCCCC1	-3%	-4	-7
O=C(NCCCN1CCC(Cc2ccccc2)CC1)C1CCC(=O)N1C1CCCC1 (stereo unspecified)	-6%	-118*	-10
Cc1ccc(N2CCN(CCCCN3C(=O)C4CCCN4C3=O)CC2)cc1 (stereo unspecified)	5%	-78*	-17
COc1ccc([C@H]2CC(=O)C=C(c3ccc(OC)c(OC)c3)C2)cc1	19%	32	5
C=C1C(O)[C@@H]2O[C@]3(CC[C@H](/C=C/C(C)[C@@H]4CC(C)=CC5(O[C@H](C[C@@](C)(O)CO)CCC5O)O4)O3)CC[C@H]2O[C@@H]1C(O)CC(C)[C@H]1OC2(CCCCO2)CCC1C (stereo partly specified)	-47%	-78*	-29
COc1ccc(-c2nc(SCCOc3ccccc3Cl)n3[nH]c(=O)cc3n2)cc1	nt	nt	-4
Cc1cccc(NC(=S)NCCC(c2ccccc2)c2ccccc2)c1	?	?	-8
Cc1ccc(-c2csc3ncn(C(C)C(=O)O)c(=O)c23)cc1 (stereo unspecified)	21%	-23	-3
CCCCn1c(N)c(N(CC(C)C)C(=O)c2cc(-c3ccc(OC)c(OC)c3)nc3ccccc23)c(=O)[nH]c1=O	7%	17	-1
C=CC[C@@H](CC(=O)N(CCO)Cc1ccccc1)C(=O)N[C@H](C)COC(=O)[C@@H](CC=C)Cc1ccc(F)cc1	-18%	162	40*
CSc1ccccc1C(=O)C1CCCN(C(=O)CCN2CCCO2)C1 (stereo unspecified)	15%	0	8
CCN(CC(=O)Nc1c(F)cccc1F)C(=O)c1ccc(=O)[nH]c1	-10%	3	4
O=C(Nc1ccc(N2CCCC2)c(Cl)c1)c1ccc([N+](=O)[O-])o1	-72%	-23	-8
COc1ccc(Cc2ccccc2C(=O)O)cc1	6%	7	-2
CCc1ccc(Nc2n[n+](-c3ccccc3)c(-c3c(Cl)cccc3Cl)s2)cc1	-43%	-5	-30
COc1ccc(C=NNc2ccc([N+](=O)[O-])cn2)cc1	4%	-18	-4
O=c1cc(C(F)(F)F)[nH]c2ccc(OC(F)(F)F)cc12	4%	30	33*
C=CCNc1nc(Cl)nc(NCc2ccco2)n1	-14%	-3	-4
CC1CCN(C(=O)C2CCC(=O)N(Cc3ccc(Cl)cc3)C2)CC1 (stereo unspecified)	9%	11	5
CN=c1scc(-c2c[nH]c3ccccc23)n1C	-10%	-10	3
CC(=O)c1ccccc1OC(=O)c1c(F)cccc1F	-13%	53	-16
CCOC(=O)C1=C(C)N(c2ccc(OC)cc2)C(=O)/C1=C\c1cccs1	-19%	-20	72*
Cc1[nH]c(C)c(S(=O)(=O)Nc2cccc(Cl)c2C)c1C(=O)N1CCCC1	24%	-65*	-3
SMILES	Integrin act MD	DRD3 antagonist	DRD3 agonist
COC(=O)N/N=C/c1cc(Br)ccc1O	0%	8	16
CC(C)c1ccc(CC(C)C2C3=C(CCCC3=O)OC3=C2C(=O)CCC3)cc1 (stereo unspecified)	5%	3	5
COc1ccc(C(=O)/C=C/Nc2ccc([N+](=O)[O-])cc2C)c(OC)c1	6%	16	32*
Cc1ccc2nc(N(Cc3cccnc3)C(=O)CCc3ccccc3)sc2c1	nt	nt	1
Cc1[nH]n(-c2ccccc2)c(=O)c1C=Nc1cccc2cccnc12	2%	-87*	-20
O=C(c1ccc2[nH]c(=O)c(=O)[nH]c2c1)N1CCc2ccccc2C1	-27%	3	8
CC1(C(=O)N/N=C/c2c(F)c(F)c(F)c(F)c2F)CC1(Cl)Cl (stereo unspecified)	-14%	?	-11
CC(C)=C[C@@H]1C[C@H](C)[C@H]2CC[C@H](C)c3c(O)c(O)c(C)c1c32	0%	0	-23
CC(C)(C)OC(=O)N1O[C@H]2CC1[C@@H]1[C@@H]2N=NN1CCc1ccncc1	0%	29	8
CCOc1cccc(C(=O)Nc2c(C(=O)c3ccc(OC)cc3)oc3ccccc23)c1	nt	nt	33*
CC1(C(=O)NS(=O)(=O)c2cccc(OC(F)F)c2)CCN1C(=O)c1cccc(F)c1 (stereo unspecified)	nt	-6	-6
COc1ccc(CN2CCCCCC2)c(C)c1C	9%	-75*	-36
O=C(Cc1cccc2ccccc12)N/N=C/c1ccc(O)c([N+](=O)[O-])c1	-20%	4	10
COc1ccc(/C=C2\CCCc3c2nc2ccc(C)cc2c3C(=O)O)cc1O	-3%	-3	-2
C=C1CC2(OC1=O)c1ccccc1CCc1ccccc12	-53%	-25	-22
Cc1ccc(C)c(N2CCN(c3nc4ccc(Cl)cc4n4cnnc34)CC2)c1	nt	nt	1
CC(=O)Nc1nc(N2C(=O)c3ccccc3C2=O)n(-c2ccccc2)n1	20%	-63*	-1
CC(C)(C)n1nnnc1C(c1ccccc1)N1CCN(C/C=C/c2ccccc2)CC1 (stereo unspecified)	nt	-57*	-10
CN(C)c1ccc(C(CNC(=O)c2cccs2)N(C)C)cc1 (stereo unspecified)	-2%	?	-6
CCOC(=O)N1CCN(C(=O)C2CCN(C(=O)Nc3ccccc3)CC2)CC1	14%	-7	8
C[C@@H](CN1C2=NC[C@H](Cc3ccc(O)cc3)N2C[C@H]1Cc1ccc(O)cc1)NC(=O)CCC1CCCCC1	-7%	-15	-19
COc1cc(/C=N/Nc2nc3ccccc3s2)cc([N+](=O)[O-])c1O	1%	-1	2
O=C(NCC(c1ccco1)N1CCN(c2ccccc2F)CC1)C(=O)NC1CCCCC1 (stereo unspecified)	8%	4	54*
Cc1cccc(CS(=O)(=O)c2ncc(Cl)c(C(=O)NCc3ccccc3)n2)c1	-62%	-82*	-3
CCCn1cc2c(c1-c1ccc(C)cc1)c(=O)n(C)c(=O)n2C	1%	5	3
SMILES	Integrin act MD	DRD3 antagonist	DRD3 agonist
CCCCn1nnnc1C(c1cccc2ccccc12)N1CCN(C/C=C/c2ccccc2)CC1 (stereo unspecified)	nt	-107*	-13
CC(C)(C)CC(C)(C)c1ccc(O)c(CN2CCN(CCC#N)CC2)c1	-7%	-21	1
CCCN(CCC)S(=O)(=O)c1ccc(Cl)c([N+](=O)[O-])c1	-54%	?	-15
CCCc1nc2c3ccccc3ccn2c1CC1CCCCC1	nt	0	-6
COCCN1C(=O)C(=O)/C(=C(/O)c2ccc(S(=O)(=O)N3CCOCC3)cc2)C1c1ccc(O)cc1 (stereo unspecified)	6%	-22	-5
CCCCc1cc(=O)oc2cc(OC(C)C(=O)NCC3CCC(C(=O)O)CC3)c(Cl)cc12 (stereo unspecified)	5%	-58*	-6
CC(NS(=O)(=O)c1ccc(Cl)c(Cl)c1)C(=O)Nc1cccnc1 (stereo unspecified)	17%	-57*	-5
Cc1ccccc1C(=O)N1CCN(c2ccccn2)CC1	-10%	15	0
COc1ccccc1OCCCCN1CCC(C)CC1	-49%	?	-46
O=C(c1nc2ccccn2c1CNCC1OCCc2ccccc21)N1CCOCC1 (stereo unspecified)	-15%	-26	-10

From PubChem BioAssay
